LYPLA2 counter: blocks human lysophospholipase 2, a PME1 counter-screen. recombinant LYPLA2, FP-Rh probe fluorescence polarization. inhibition, % at 5.9 µM. hit rate 0.38% among 320,000;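 active means inhibition above the screen-wide mean plus 3 SD, limit set per campaign, cut at about 26% in these data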;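 further: 0% = LYPLA2 with DMSO and 100% = wells lacking LYPLA2 enzyme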
PME-1 primary: blocks human protein phosphatase methylesterase 1. recombinant PME-1, FP-Rh probe fluorescence polarization. inhibition, % at 5.9 µM. hit rate 0.53% among 320,000. AID 2130;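 active means inhibition above the campaign mean of all compounds plus 3 SD, cut at about 26% in these data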;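 further: competitive labeling of PME-1 active site by serine hydrolase directed probe; 0% = PME-1 with DMSO and 100% = wells lacking PME-1 enzyme; inhibitors block probe labeling so polarization falls and inhibition rises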
Fam108B counter: Fam108B inhibition, counter-screen for RBBP9 inhibitors. recombinant Fam108B, FP-Rh probe fluorescence polarization. inhibition, % at 9.51 µM. hit rate 0.33% among 300,000. AID 1947;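 active means inhibition above the screen mean inhibition plus 3 SD, computed separately per campaign, cut at about 18% in these data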;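 further: inhibitors lower polarization as less probe binds the enzyme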
LYPLA1 counter: blocks human lysophospholipase 1, a PME1 counter-screen; recombinant LYPLA1, FP-Rh probe fluorescence polarization; hit rate 0.16% among 320,000; inhibition, % at 5.9 µM; O75608; AID 2174;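 active means inhibition above the mean of all tested compounds plus 3 SD, set per campaign, cut at about 14% in these data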;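 further: inhibitors block serine hydrolase probe labeling of LYPLA1 so polarization falls; 0% = enzyme with DMSO and 100% = wells lacking LYPLA1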
PAD4 inh: PAD4 (human) enzyme inhibition. hit rate 0.41% among 330,000. recombinant PAD4, RCA probe fluorescence polarization. AID 485272. inhibition, % at 6.36 µM. Q9UM07;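 active means percent inhibition above a cutoff equal to the mean of all tested compounds plus 3 SD, cut at about 15% in these data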;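 further: 0% = PAD4 with RCA probe and DMSO and 100% = probe without PAD4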
Target sequence (Q9UM07 whole entry, looked up): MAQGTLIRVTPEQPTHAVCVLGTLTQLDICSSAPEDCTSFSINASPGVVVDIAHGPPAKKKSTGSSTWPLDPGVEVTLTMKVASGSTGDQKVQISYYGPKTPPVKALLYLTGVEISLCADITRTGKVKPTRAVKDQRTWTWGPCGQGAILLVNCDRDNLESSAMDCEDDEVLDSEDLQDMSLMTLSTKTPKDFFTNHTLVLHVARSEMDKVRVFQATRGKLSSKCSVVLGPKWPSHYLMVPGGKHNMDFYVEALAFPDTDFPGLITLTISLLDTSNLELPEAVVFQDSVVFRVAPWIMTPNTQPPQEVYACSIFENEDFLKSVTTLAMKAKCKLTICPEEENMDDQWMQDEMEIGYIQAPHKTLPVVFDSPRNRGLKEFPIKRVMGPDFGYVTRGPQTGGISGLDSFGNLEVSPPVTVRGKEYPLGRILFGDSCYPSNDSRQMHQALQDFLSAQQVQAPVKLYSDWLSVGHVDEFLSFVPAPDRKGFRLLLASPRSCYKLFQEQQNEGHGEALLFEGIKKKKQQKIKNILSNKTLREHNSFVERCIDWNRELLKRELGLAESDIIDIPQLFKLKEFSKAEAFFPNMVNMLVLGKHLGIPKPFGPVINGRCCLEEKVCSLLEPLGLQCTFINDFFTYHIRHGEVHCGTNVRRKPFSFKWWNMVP
GSTO1 counter: GSTO1 inhibition, counter-screen for RBBP9 inhibitors; P78417; recombinant GSTO1, activity-based probe fluorescence polarization; hit rate 1.1% among 300,000; inhibition, % at 5.96 µM;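 active means inhibition above the campaign mean inhibition plus 3 SD, cut at about 35% in these data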;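 further: 0% = GSTO1-1 with DMSO and 100% = wells lacking GSTO1-1 enzyme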
* hit, by the source's call; nt = not tested or not shown. Compounds with a hit are over-represented: about 1.8% of the library has one in this group of screens.

SMILES	LYPLA2 counter	PME-1 primary	Fam108B counter	LYPLA1 counter	PAD4 inh	GSTO1 counter
CCn1c(O)c(C=NCCN2CCOCC2)c(=O)[nH]c1=S	1	-3	5	-1	-1	2
CC(=Nc1ccccc1N)c1c(O)n(C)c(=O)n(C)c1=O	-6	-6	-1	-4	1	-3
Clc1ccc(COC(Cn2ccnc2)c2ccc(Cl)cc2Cl)c(Cl)c1 (centres undefined)	-3	8	2	-2	0	2
O=C(CN1CC=C(c2ccccc2)CC1)Nc1c(Cl)cccc1Cl	-1	36*	8	0	3	1
CCN(CC)c1ccc(/C=C/[N+](=O)[O-])cc1	5	-4	4	2	3	36*
CC(=O)c1cn(Cc2ccccc2C#N)c2ccccc12	1	3	3	0	1	7
O=S(=O)(c1ccc(Cl)cc1)N1CC1c1ccccc1 (centres undefined)	3	-3	-1	0	0	35*
COc1ccccc1-n1c(O)c(/C=N/NC(=S)Nc2ccccc2)c(=O)[nH]c1=S	-5	-5	-1	-4	-3	-11
CC(=NCCN1CCOCC1)c1c(O)n(Cc2ccccc2)c(=O)[nH]c1=O	-2	5	-2	-2	0	-2
O=C(Cc1ccccc1F)N1CCN(CC(=O)N2CCCC2)CC1	nt	nt	nt	nt	4	nt
O=C(O)c1cc[c]([Hg][Cl])cc1	4	0	2	0	22*	11
O=C1NC(=S)NC(=O)C1=Cc1ccc2c(c1)CCN2CCCCl	-5	2	3	-5	2	51*
NP(=O)(Oc1ccccc1Cl)Oc1ccccc1Cl	3	98*	0	2	-2	6
COc1ccc(N2C(=O)NC(=O)/C(=C/c3ccc([N+](=O)[O-])s3)C2=O)cc1	-9	-5	10	-9	-9	30
NP(=O)(OCC(F)(F)F)Oc1ccc(Cl)cc1 (centres undefined)	1	28*	4	2	3	4
Cc1c(NP(=S)(C(C)(C)C)C(C)(C)C)c(=O)n(-c2ccccc2)n1C	-2	-2	-3	1	-3	-2
CCCCn1c(N)c(C(=O)OCCOC)c2nc3ccccc3nc21	0	8	-1	2	-5	17
O=C1CN=C(c2ccccc2)c2oc3ccc(Br)cc3c2N1	3	-3	-1	-4	2	-6
CN1CCN(c2ccc(C(F)(F)F)cc2N)CC1	-2	-4	-4	-1	6	2
COc1ccccc1N1C(=O)NC(=O)/C(=C/c2ccc([N+](=O)[O-])s2)C1=O	1	-1	25*	2	-6	42*
CN(C)[C@@H]1C(=O)C(C(N)=O)=C(O)[C@@]2(O)C(=O)C3=C(O)c4c(O)cccc4[C@@](C)(O)C3C[C@@H]12 (some centres undefined)	6	-4	5	0	-2	72*
CN1C(=O)/C(=C/c2cccn2-c2ccc3ccccc3c2)C(=O)NC1=S	1	2	11	-6	-10	55*
CCN1C[C@]2(CO)CC[C@H](OC)[C@@]34C5C[C@H]6[C@H](OC)C5[C@](O)(C[C@H]6OC)[C@@H](C(OC)C23)[C@@H]14 (some centres undefined)	3	-5	3	6	5	3
CC(Cc1ccccc1)NC(=O)/C=C/c1ccc(Cl)cc1 (centres undefined)	-4	-2	-1	-3	-1	-1
O=c1[nH]c(=S)[nH]c(O)c1N=Nc1ccc(S(=O)(=O)N2CCc3ccccc32)cc1	-5	36*	10	-1	-9	-10
SMILES	LYPLA2 counter	PME-1 primary	Fam108B counter	LYPLA1 counter	PAD4 inh	GSTO1 counter
COc1cccc(OC)c1C1=NCC(=O)Nc2c1oc1ccc(Br)cc21	-6	45*	-6	-2	-2	1
O=C(CF)NC(Nc1cccc2cccnc12)C(Cl)(Cl)Cl (centres undefined)	6	36*	3	-2	-1	12
COC(=O)C1C(O)C(C)C(O)C(C)/C=C\C=C(/C)C(=O)Nc2c(C)c(OC(C)=O)c3c(c2O)C(=O)C(C)=C2OCOC(=C23)/C(C)=C/C(C)(O)C(O)C(C)C1O (centres undefined)	-3	1	2	0	-9	69*
O=C1NC(=O)C(=Cc2ccc(Oc3ccc([N+](=O)[O-])cc3)cc2)C(=O)N1	38*	-1	1	6	-9	49*
COc1ccc(-n2nc(C(=O)NCC(=O)N3CCC4(CC3)OCCO4)c3ccccc3c2=O)cc1Cl	-1	7	-3	-3	-5	5
COC(=O)C1=C(c2cc3ccccc3o2)C[C@@H]2CC[C@H]1N2C(=O)NCCO	2	-6	2	2	-2	5
CN(C)c1ccc(/C=C/C=C/c2sc3ccccc3[n+]2C)cc1	-43	-40	-15	-23	-7	-8
Cc1cc(O)c2c(c1)C(=O)C13C(=C2O)C(=O)[C@H]2[C@@H](O)[C@@H]1[C@H]1[C@H](O)[C@@H]3C(=O)C3=C(O)c4c(O)cc(C)cc4C(=O)C312 (some centres undefined)	-12	-4	3	-1	-13	28
CC(C)C(=O)c1cn(Cc2ccccc2C#N)c2ccccc12	-4	39*	-1	0	-12	9
Nc1c(C(=O)NCc2ccco2)c2nc3ccccc3nc2n1CCN1CCOCC1	2	28*	2	2	1	-8
C=CCn1c(O)c(C(C)=Nc2ccc(N(C)C)cc2)c(=O)[nH]c1=O	-2	-1	-1	-4	11	30
C=CCn1c(O)c(N=Nc2c(C)n(C)n(-c3ccccc3)c2=O)c(=O)[nH]c1=S	-1	-2	-2	-3	-2	36*
COC(=O)C1=C(c2ccc(F)cc2OCc2ccccc2)C[C@@H]2CC[C@H]1N2C(=O)N1CCCC1	-1	5	nt	-2	-3	nt
Cc1ccc(CN2CCCC(C(=O)c3sccc3C)C2)o1 (centres undefined)	3	8	-1	-1	-1	3
CN(C)[C@@H]1C(=O)C(C(N)=O)=C(O)[C@@]2(O)C(=O)C3=C(O)c4c(O)ccc(Cl)c4[C@@](C)(O)[C@H]3C[C@@H]12	12	1	-1	2	-4	45*
Cc1ccc(S(=O)(=O)N2CCCCC2)cc1NC(=O)CN1CC=C(c2ccccc2)CC1	-8	75*	0	-1	3	-1
CCOC(=O)c1c(NC(=O)c2c(N)n(CCCOC)c3nc4ccccc4nc23)sc2c1CCCC2	1	3	1	6	-5	-7
CCCNC(=O)c1c(N)n(CC2CCCO2)c2nc3ccccc3nc12 (centres undefined)	5	12	3	2	-19	35*
Oc1ccc(/C=N/NP(=S)(c2ccccc2)c2ccccc2)c(O)c1O	-5	28*	-3	-9	1	37*
